Data as given in PubChem BioAssay AID1851 (National Center for Advancing Translational Sciences (NCATS), 2009).
About 2,600 (16%) of roughly 16,000 compounds were called active. Another 20% or so got no clear call; they are omitted. Calls follow the shape of the dose curve; as a rule, active = well fitted curve in the direction sought with a large enough effect; inconclusive = small, poorly fitted or top-dose-only effect, or effect the other way; inactive = no such curve, though single readings can be large or run the other way. Not all results are given here.

Molecular target: Cytochrome P450 2D6 (Homo sapiens) (UniProt P10635)
Sequence (P10635 whole entry, looked up): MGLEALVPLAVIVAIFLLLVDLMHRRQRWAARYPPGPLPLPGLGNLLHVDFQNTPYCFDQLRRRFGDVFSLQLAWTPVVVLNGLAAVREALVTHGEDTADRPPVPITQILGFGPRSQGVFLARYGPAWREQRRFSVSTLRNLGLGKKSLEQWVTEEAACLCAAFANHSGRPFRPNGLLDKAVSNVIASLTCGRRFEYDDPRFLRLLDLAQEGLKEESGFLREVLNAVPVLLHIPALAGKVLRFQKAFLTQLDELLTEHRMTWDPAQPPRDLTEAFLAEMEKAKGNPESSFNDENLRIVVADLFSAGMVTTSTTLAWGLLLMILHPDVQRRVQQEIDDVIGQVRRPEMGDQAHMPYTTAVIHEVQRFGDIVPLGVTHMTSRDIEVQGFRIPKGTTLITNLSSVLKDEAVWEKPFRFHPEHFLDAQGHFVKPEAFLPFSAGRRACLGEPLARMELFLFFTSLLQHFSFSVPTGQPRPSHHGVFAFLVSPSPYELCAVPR
Assay: Cytochrome panel assay with activity outcomes
Conditions: recombinant CYP, pro-luciferin dealkylation, luminescence, p450-cyp2d6; series mostly up to 57.1 µM; activity, negative = inhibition: at the top concentration
% is scaled to controls: 0 for no effect and ±100 for the full control effect.

activity, negative = inhibition, inactive:
CC(C)(C)N1C(=O)[C@H]2[C@H]3[C@H](O)[C@H](O)C/C(=N/NC(=O)OCc4ccccc4)[C@H]3CC[C@@H]2C1=O 6.89% [at 11.4 µM]
CCOC(=O)C1CCN(C(=O)c2ccccc2NC(C)=O)CC1 -0.841%
CCN(CC)C(=O)c1ccc(O)c(OC)c1 3.15% [at 25.6 µM]
COc1cccc(CSCC(=O)O)c1 14.7% [at 11.4 µM]
CC(NC(=O)CN1CCCC1)C12CC3CC(CC(C3)C1)C2 (stereo not drawn) -17.4%
CCC(=O)Nc1cccc(C(=O)/C=C/c2ccccc2)c1 -16.4%
CCc1ccc(N(C(=O)c2csnn2)C(C(=O)NCc2ccccc2)c2ccco2)cc1 (stereo not drawn) -29.7%
COc1nc(OCCNC(C)=O)nc(N(C)C)n1 6.28%
O=S(=O)(c1cccc2nsnc12)N1CCCC1 -16.8%
CCCC1(C(=O)OC)C=C2C(=C(C(C)C)C(=O)C2C)CN1 (stereo not drawn) -14.3%
COc1ncc2nc(-c3ccc(F)cc3)c(=O)n(C)c2n1 -2.72%
Nc1ncnc2c1ncn2C1CCCC1 8.79%
Cc1[nH]c(N)nc(=S)c1CCCNc1ccccc1 -8.46% [at 11.4 µM]
O=C(O)C(Cc1cccs1)C(=O)O 21.5% [at 11.4 µM]
CN(C)c1cc(=O)n2c(n1)SCCC2 -8.3%
C=CCNC(=O)c1cccn1-c1ccsc1C(=O)OC 15.1%
Cc1cc(NC(=O)CSc2nc3ccsc3c(=O)n2CCCCC(=O)O)no1 -30.2%
COCC(=O)N1CCC2(CCCN(Cc3ccccc3OC)C2)CC1 12.4%
Cc1nc2cnc(Oc3ccccc3)nc2n(-c2ccccc2)c1=O -12.4%
Cc1ccc(-n2c(-c3cc(C)n(C)n3)n[nH]c2=S)cc1 -8.75%
CCOC(=O)c1ccc(S(=O)(=O)N2CCN(C)CC2)cc1 -57.8%

AC50, active:
CCNc1ncc2nc(-c3cc(F)cc(F)c3)c(=O)n(CCC#N)c2n1 0.0631 µM
O=C(CN1CCN(C2CCCCC2)CC1)NCCC1=CCCCC1 15.8 µM
c1ccc(CN2CC[C@@H](CNc3ncnc4ccccc34)C2)cc1 0.794 µM
Cc1cnc(CNc2nc(-c3ccc4c(c3)OCO4)nc3ccccc23)cn1 15.8 µM
CN(Cc1cc(Br)cc(Br)c1O)Cc1c(O)ccc2ccccc12 1.58 µM
Cc1cc2ccccc2n1CCNC(=O)c1ccccc1 2.51 µM
C/C(=N\OC(=O)c1ccc(F)cc1)c1nccs1 12.6 µM
